FMDV FLuc: antivirals against foot and mouth disease virus. FMDV antiviral cell assay, firefly luciferase signal. Potency, µM (doses to about 57.5 µM), without a hit: at the highest dose activity change, negative = inhibition, most hits filed as inhibitors. hit rate 0.23% among 120,000; also: nearly all actives have a fitted effect of over 60% in size
FMDV RLuc: shows antiviral activity in FMDV Renilla assay. FMDV replicon cells, Renilla luciferase signal. Potency, µM (doses to about 57.5 µM), for inactives: at the highest dose activity change, negative = inhibition, hits mostly inhibitors. hit rate 0.32% among 120,000. AID 1745857; also: nearly all actives have a fitted effect of over 55% in size
Numbers without * were called inactive; ? = inconclusive; [ ] = remark or other dose. The list is not random: actives were taken first. Their share in the collection is about 0.45%. Calls follow the shape of the full dose curve. % is scaled to controls: 0 for no effect and ±100 for the full control effect; potency is read from the fitted curve at half-maximal effect.

SMILES	FMDV FLuc	FMDV RLuc
NCCC/C(=N/O)c1cccs1	18%	1%[1.06 µM]
O=S(=O)(Nc1nc2ccccc2nc1Nc1cccc(F)c1)c1cccc(Cl)c1	3.5µM*	4µM*
CCCN(C)c1ccc(/C=N/NC(=S)Nc2cccc(C)c2)cc1	18%	28%
Cn1nc(CC(=O)Nc2ccc(O)cc2)c2ccccc2c1=O	?	-24%
Cc1nc2cc(-c3ccccc3)nn2c(C)c1CCC(=O)Nc1ccc(F)cc1	3.2µM*	-3%
N/C(=C\C(=O)/C=C/c1cccs1)C(Cl)(Cl)Cl	-16%	?
C[C@@H]1O[C@@H](O[C@@H]2C=C3CC[C@@H]4[C@H](CC[C@]5(C)[C@@H](c6ccc(=O)oc6)CC[C@]45O)[C@@]3(C)CC2)[C@H](O)[C@H](O)[C@H]1O	-85%	-79%
O=C(NCc1ccncc1)c1ccc(C2CCCCC2)cc1	?	3.5µM*
CCCCOc1ccc(C(=O)NCCS(=O)(=O)N2CCN(c3ccc(F)cc3)CC2)cc1	-16%	-12%
O=C(/C=C/c1ccccc1)c1ccc(-n2cc(-c3ccccc3)cc2-c2ccccc2)cc1	63%	-20%
Cc1cc(-c2ccco2)n[nH]1	57%	-7%
CCCCc1nc2sc3c(NCC(C)O)ncnc3c2c2c1CCC2 (configuration not stated)	14%	8%
CCC[N+]1(CC#CCC(c2ccccc2)c2ccccc2)CCCCC1	?	4µM*
Cc1ccccc1CN1CCC(N2CCCCCC2)CC1	25µM*	?
CCCCOc1ccc(C(=O)NCCS(=O)(=O)N2CCN(c3ccccc3OC)CC2)cc1	18µM*	?
COc1ccc(S(=O)(=O)N2CCSC2c2cc(OC)ccc2OC)cc1 (configuration not stated)	-11%	-9%
CCCn1ccc2c(OCC(=O)NCc3ccc(C)cc3)cccc2c1=O	-10%	13%
Cc1ccccc1OCC(=O)Nc1ccc2nc(SCCOc3ccccc3)sc2c1	-11%	-1%
CC(=O)OC1CCC2(/C=N/O)[C@H]3CCC4(C)C(C5=CC(=O)OC5)CCC4(O)[C@@H]3CCC2(O)C1 (some centres not stated)	0.79µM*	1µM*
N#CCOc1ccc2ccccc2c1	13µM*	1%
Cc1cc(C(=O)Cn2c(Cl)nc3c2c(=O)n(C)c(=O)n3C)c(C)n1CCc1ccccc1	28µM*	7.9µM*
COc1ccccc1/C=C/C(=O)c1ccc(C)cc1OC	0%	31%
COc1ccc(Nc2cc(C)nc(Nc3ccc(NC(=O)CCc4ccccc4)cc3)n2)cc1	13µM*	?
CCC(NC(=O)Cc1n[nH]c(=O)c2ccccc12)c1ccc(OC)cc1 (configuration not stated)	18%	1%
COc1ccc(C(=O)Nc2ccc3c(c2)N(C2CCCC2)C(=O)c2ccccc2S3)cc1OC	?	10µM*
SMILES	FMDV FLuc	FMDV RLuc
CCOc1ccc(C(=O)Nc2nc(C)cs2)cc1OC	1%	4%
CC(=O)c1c(C)[nH]c(C(=O)C(C)OC(=O)c2ccc(F)cc2)c1C (configuration not stated)	-24%	-6%[1.06 µM]
CC(=O)NCc1ccc(-c2csc(Nc3cccc(C(F)(F)F)c3)n2)o1	35%	-7%
Cc1ccc(C(=O)NCC(F)(F)F)cc1N	6%	4%
N#Cc1ccccc1N=Cc1ccccc1Cl	4%	4%
C(#CCN1CCOCC1)CC(c1ccccc1)c1ccccc1	11%	10%
CC(Nc1ccc([N+](=O)[O-])c2cnccc12)c1ccc(F)cc1 (configuration not stated)	?	25µM*
CC#CC(CCCN(C)Cc1ccccc1)(c1ccccc1)c1ccccc1	0%	2%
O=C(NCc1ccc(Cl)cc1)c1ncoc1-c1cccs1	156%	24%
CNC(=O)/C(=C/c1cc2ccc(OC)cc2nc1Cl)NC(=O)c1ccccc1	-1%	-15%
COc1ccc(N2C(=O)C(C)CS2(=O)=O)cc1S(=O)(=O)N(C)CCc1ccncc1 (configuration not stated)	4%	92%
CC(C)Cc1nc(NCCN)c(C#N)c2c1CCCC2	10%	8%
CC1(C)CC(=O)C2=C(C1)Nc1[nH]n(-c3ccccc3)c(=O)c1C2c1ccc(O)cc1 (configuration not stated)	2%	10µM*
CC(C)Oc1cccc(Cn2cnc3c2c(=O)n(C)c(=O)n3C)c1	3.5µM*	3.5µM*
CCS(=O)(=O)c1ncc(Cl)c(C(=O)N(Cc2ccccc2)Cc2ccco2)n1	22µM*	-1%
CCS(=O)(=O)c1ncc(Cl)c(C(=O)Nc2c(C(=O)Nc3cccc(C)c3)oc3ccccc23)n1	42%	10%
CCn1c(CCc2cccc(NC(=O)c3ccc(C#N)cc3)c2)nc2ccccc21	14µM*	11µM*
CCCCNC(=O)CCc1c(C)nc2cc(-c3ccccc3)nn2c1C	1.8µM*	-15%
COc1ccc(C)cc1NC(=O)Cn1c(=O)oc2cc(S(=O)(=O)N3CCCCCC3)ccc21	-22%	3%
CC(=O)N1CCC2(CC1)Oc1ccc(Br)cc1C1CC(c3ccncc3)=NN12 (configuration not stated)	85%	0%
CCOc1cc(S(=O)(=O)N(CCO)CCO)ccc1Br	15%	15%
COc1ccc(-c2nsc(NC(=O)COc3ccccc3OC)n2)cc1	11%	-4%
Nc1nccnc1C(=O)NCc1ccc(N2CCCCC2)nc1	?	5.6µM*
Cc1ccc(N/N=C/c2cccc(C(F)(F)F)c2)cc1Cl	3%	9%
Cc1csc(C(C#N)C(=O)CSc2ccc3c(c2)OCCCO3)n1 (configuration not stated)	0%	0%
SMILES	FMDV FLuc	FMDV RLuc
CN(C(=O)Cn1c(=O)c2c(ncn2C2CCCC2)n(Cc2ccccc2)c1=O)C1CCS(=O)(=O)C1 (configuration not stated)	26%	6%
COc1ccc(CNCCc2c(C)[nH]c3ccc(OC)cc23)c(F)c1	8.9µM*	7.1µM*
CN(C)CCCNC(C(=O)O)c1cn(CCC(=O)O)c2cc(Br)ccc12 (configuration not stated)	5%	0%
Cc1cc(C(=O)Cn2c(Cl)nc3c2c(=O)n(C)c(=O)n3C)c(C)n1C	35%	15%
O=C(Nc1ccc(Cl)cc1)Nc1ccc(Cl)c(C(F)(F)F)c1	?	7.1µM*
CCN1CCN(CCOc2ccc3c(=O)c(-c4ccc(Br)cc4)coc3c2)CC1	37%	?
CCc1nn2c(=O)cc(CNc3cc4c(cc3Cl)OCCCO4)nc2s1	-11%	12%
O=S(=O)(Nc1cccc2cccnc12)c1ccc(F)cc1	?	22µM*
O=C(Nc1ccc2nc(N3CCN(C4CCCCC4)CC3)cc(C(=O)O)c2c1)c1cccc(Cl)c1	-2%	-6%
Cc1ccc(C(=O)c2sc(Nc3cc(Cl)ccc3C)nc2N)cc1	-9%	-21%
Cn1c(=O)c2c(nc(NCCO)n2Cc2ccc(F)cc2)n(C)c1=O	10µM*	7.9µM*
CCCNC(=O)C(C)Sc1nc(CCC)cc(=O)[nH]1 (configuration not stated)	2%	-4%
CCOc1ccc(/C=C(\C)[N+](=O)[O-])cc1	?	-27%
O=C1CCCC2=C1C(c1ccc(OCc3ccc([N+](=O)[O-])cc3)c(Cl)c1)C1=C(CCCC1=O)O2	30%	51%
CN(Cc1ccc2ccccc2c1)C(=O)CN(C)c1ncnc2nc[nH]c12	32µM*	?
O=C(Nc1ccc2c(c1)OCCCO2)c1ccc(SCc2cscn2)cc1	-10%	?
O=C(CSc1ncnc2ccccc12)c1ccc2c(c1)OCCCO2	-31%	14µM*
O=C(Cn1c(=O)oc2cc(S(=O)(=O)N3CCCCCC3)ccc21)NCc1ccccc1Cl	28µM*	?

Assay outcomes from PubChem BioAssay.
